Measured values: PubChem BioAssay AID1159580 (chemical genetic matrix, 2015)
“And” between values parts separate entries of the source, which are not always exact repeats. Identical values can stand only once. About 2,000 (36%) of roughly 5,500 compounds were called active. Roughly 18% stayed inconclusive and do not appear here. No stated cut-off is given here; in the data, active means normalized growth mostly below about 0.91 (no sharp cut-off); inconclusive means no clear call, values can overlap the other calls; inactive means mostly above about 0.92. The list shows a part of the results.

Assay: chemical genetic growth profiling, strain panel (AID 1159580);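 further: tested at 20 µM; growth read once vehicle control cultures reached saturation at 30 °C; 1 = growth at the plate median or of vehicle wells; lower values mean less growth of the strain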
Settings: S. cerevisiae deletion strains, growth OD

Measured: normalized growth

C=CC(C1=CC(=O)C(OC)=CC1=O)c1ccc(O)cc1 (configuration not stated)
inactive: locus YAL013W, strain DEP1, hits give low values 1.04 | locus YAL021C, strain ccr4, hits give low values 1.03 | locus YAL026C, strain drs2, hits give low values 0.977 | locus YAL030W, strain snc1, hits give low values 1.01 | locus YBL061C, strain skt5, hits give low values 0.996 | locus YBR009C, strain hhf1, hits give low values 0.99 | locus YBR021W, strain FUR4, hits give low values 1.04 | locus YBR023C, strain chs3, hits give low values 0.992 | locus YBR171W, strain sec66, hits give low values 1.02 | locus YBR229C, strain ROT2, hits give low values 0.945 | locus YBR231C, strain swc5, hits give low values 0.989 | locus YBR279W, strain paf1, hits give low values 1 | locus YCL011C, strain gbp2, hits give low values 0.998 | locus YCL016C, strain dcc1, hits give low values 0.99 | locus YCL029C, strain bik1, hits give low values 0.987 | locus YCL069W, strain vba3, hits give low values 1.01 | locus YCR088W, strain abp1, hits give low values 1.02 | locus YDL005C, strain med2, hits give low values 0.999 | locus YDL035C, strain GPR1, hits give low values 0.974 | locus YDL040C, strain nat1, hits give low values 0.999 | locus YDL074C, strain BRE1, hits give low values 0.987 | locus YDL101C, strain DUN1, hits give low values 0.986 | locus YDL185W, strain tfp1, hits give low values 0.944 | locus YDL192W, strain arf1, hits give low values 0.981 | locus YDR001C, strain nth1, hits give low values 1.01 | locus YDR069C, strain doa4, hits give low values 0.991 | locus YDR101C, strain arx1, hits give low values 0.991 | locus YDR137W, strain rgp1, hits give low values 0.989 | locus YDR150W, strain NUM1, hits give low values 1.01 | locus YDR159W, strain sac3, hits give low values 0.94 | locus YDR162C, strain NBP2, hits give low values 0.942 | locus YDR195W, strain ref2 1.03 | locus YDR297W, strain sur2, hits give low values 0.986 | locus YDR318W, strain mcm21, hits give low values 0.953 | locus YDR334W, strain swr1, hits give low values 1.02 | locus YDR335W, strain msn5, hits give low values 1.01 | locus YDR388W, hits give low values 0.964 | locus YDR392W, strain spt3, hits give low values 0.825 | locus YDR502C, strain sam2, hits give low values 0.967 | locus YEL003W, strain gim4, hits give low values 0.979 | locus YEL037C, strain rad23, hits give low values 1.01 | locus YEL061C, strain CIN8 (second series), hits give low values 1.01 | locus YEL061C, strain CIN8, hits give low values 0.992 | locus YER015W, strain faa2, hits give low values 0.995 | locus YER016W, strain bim1, hits give low values 1 | locus YER110C, hits give low values 0.927 | locus YER111C, strain swi4, hits give low values 0.998 | locus YER155C, strain BEM2 (second series), hits give low values 0.891 | locus YER155C, strain BEM2, hits give low values 1 | locus YER167W, strain BCK2, hits give low values 0.973 | locus YFR010W, strain ubp6, hits give low values 0.998 | locus YGL078C, strain dbp3, hits give low values 0.985 | locus YGL086W, strain mad1, hits give low values 1 | locus YGL167C, strain pmr1, hits give low values 1.01 | locus YGL173C, strain kem1, hits give low values 0.997 | locus YGL227W, strain vid30, hits give low values 0.999 | locus YGL240W, strain doc1, hits give low values 0.972 | locus YGL248W, strain PDE1, hits give low values 0.992 | locus YGL253W, strain hxk2, hits give low values 1.02 | locus YGR078C, strain PAC10, hits give low values 1.01 | locus YGR135W, strain pre9, hits give low values 0.963 | locus YGR252W, strain gcn5, hits give low values 0.904 | locus YHR013C, strain ard1, hits give low values 1.02 | locus YHR027C, strain rpn1, hits give low values 0.995 | locus YHR030C, strain SLT2, hits give low values 0.98 and 1.04 | locus YHR079C, strain IRE1 (second series), hits give low values 0.982 | locus YHR079C, strain IRE1, hits give low values 1.01 | locus YHR094C, strain hxt1, hits give low values 0.96 | locus YHR129C, strain ARP1, hits give low values 0.991 | locus YHR142W, strain chs7, hits give low values 1.01 | locus YHR200W, strain rpn10, hits give low values 0.965 | locus YIL066C, strain RNR3, hits give low values 0.92 | locus YIL073C, strain SPO22, hits give low values 0.964 | locus YIL125W, strain kgd1, hits give low values 0.987 | locus YIR030C, strain dcg1, hits give low values 0.991 | locus YJL092W, strain hpr5, hits give low values 1 | locus YJL095W, strain BCK1 (second series), hits give low values 0.998 | locus YJL095W, strain BCK1, hits give low values 1.03 and 1.06 | locus YJL115W, strain asf1, hits give low values 1.02 | locus YJL129C, strain trk1, hits give low values 1.03 | locus YJL134W, strain LCB3, hits give low values 0.978 | locus YJL154C, strain vps35, hits give low values 1.01 | locus YJL164C, strain tpk1, hits give low values 0.987 | locus YJL166W, strain qcr8, hits give low values 1 | locus YJL168C, strain set2, hits give low values 0.984 | locus YJL187C, strain SWE1 (second series), hits give low values 0.997 | locus YJL187C, strain SWE1, hits give low values 1 | locus YJR043C, strain POL32, hits give low values 0.941 | locus YJR066W, strain TOR1, hits give low values 0.983 | locus YJR075W, strain HOC1, hits give low values 1.01 | locus YKL009W, strain mrt4, hits give low values 0.957 | locus YKL068W, hits give low values 0.971 | locus YKL085W, strain MDH1 (second series), hits give low values 0.987 | locus YKL085W, strain MDH1, hits give low values 0.987 | locus YKL160W, strain elf1, hits give low values 0.985 | locus YKL190W, strain CNB1, hits give low values 1.01 | locus YKR001C, strain vps1, hits give low values 0.966 | locus YKR026C, strain gcn3, hits give low values 1.01 | locus YKR091W, strain srl3, hits give low values 1.01 | locus YLL001W, strain dnm1, hits give low values 0.958 | locus YLL026W, hits give low values 1 | locus YLL041C, strain sdh2, hits give low values 1.01 | locus YLR027C, strain aat2, hits give low values 1 | locus YLR039C, strain RIC1, hits give low values 1.02 | locus YLR058C, strain SHM2, hits give low values 0.925 | locus YLR102C, strain apc9, hits give low values 0.984 | locus YLR113W, strain HOG1, hits give low values 0.967 | locus YLR221C, strain rsa3, hits give low values 0.989 | locus YLR258W, strain gsy2, hits give low values 1.01 | locus YLR262C, strain YPT6 (second series), hits give low values 0.996 | locus YLR262C, strain YPT6, hits give low values 1.01 | locus YLR268W, strain sec22, hits give low values 1.01 | locus YLR320W, strain mms22, hits give low values 0.988 | locus YLR330W, strain CHS5, hits give low values 1 | locus YLR342W, strain FKS1 (second series), hits give low values 0.935 | locus YLR342W, strain FKS1, hits give low values 0.987 | locus YLR357W, strain rsc2, hits give low values 0.993 | locus YLR370C, strain arc18, hits give low values 1.01 | locus YLR371W, strain rom2, hits give low values 0.965 | locus YLR384C, strain iki3, hits give low values 1.03 | locus YLR418C, strain cdc73, hits give low values 0.933 | locus YML016C, strain PPZ1, hits give low values 0.976 | locus YML032C, strain rad52, hits give low values 0.947 | locus YML120C, strain ndi1, hits give low values 1 | locus YML124C, strain tub3, hits give low values 0.99 | locus YMR058W, strain fet3, hits give low values 1.01 | locus YMR078C, strain ctf18, hits give low values 0.989 | locus YMR125W, strain sto1, hits give low values 1.02 | locus YMR129W, hits give low values 1 | locus YMR205C, strain PFK2, hits give low values 0.992 | locus YMR223W, strain ubp8, hits give low values 0.967 | locus YMR231W, strain pep5, hits give low values 1.01 | locus YMR263W, strain SAP30, hits give low values 1.01 | locus YMR307W, strain GAS1, hits give low values 1.06 | locus YNL067W, strain RPL9B, hits give low values 1.06 | locus YNL071W, strain lat1, hits give low values 1.01 | locus YNL153C, strain GIM3, hits give low values 1.01 | locus YNL183C, strain NPR1, hits give low values 0.983 | locus YNL209W, strain ssb2, hits give low values 0.994 | locus YNL233W, strain BNI4, hits give low values 1.01 | locus YNL248C, strain rpa49, hits give low values 1 | locus YNL250W, strain rad50, hits give low values 0.98 | locus YNL271C, strain bni1, hits give low values 0.99 | locus YNL298W, strain CLA4, hits give low values 0.961 | locus YNL307C, strain MCK1, hits give low values 0.969 | locus YNL322C, strain KRE1 (second series), hits give low values 0.981 | locus YNL322C, strain KRE1, hits give low values 0.994 | locus YNR049C, strain mso1, hits give low values 1.01 | locus YNR052C, strain pop2, hits give low values 0.981 | locus YOL012C, strain htz1 1.04 | locus YOL147C, strain pex11, hits give low values 0.969 | locus YOR001W, strain rrp6, hits give low values 0.986 | locus YOR061W, strain CKA2, hits give low values 0.954 | locus YOR069W, strain VPS5, hits give low values 0.986 | locus YOR070C, strain gyp1, hits give low values 0.982 | locus YOR080W, strain dia2, hits give low values 0.992 | locus YOR083W, strain WHI5, hits give low values 0.977 | locus YOR106W, strain vam3, hits give low values 0.989 | locus YOR136W, strain idh2, hits give low values 0.976 | locus YOR144C, strain elg1, hits give low values 0.98 | locus YOR184W, strain ser1, hits give low values 0.941 | locus YOR231W, strain MKK1, hits give low values 1.03 | locus YOR265W, strain rbl2, hits give low values 1 | locus YOR270C, strain vph1, hits give low values 1.02 | locus YOR290C, strain snf2, hits give low values 0.984 | locus YOR316C, strain cot1, hits give low values 0.982 | locus YPL051W, strain arl3, hits give low values 0.979 | locus YPL078C, strain atp4, hits give low values 0.98 | locus YPL106C, strain sse1, hits give low values 1.01 | locus YPL240C, strain hsp82, hits give low values 1.01 | locus YPL241C, strain CIN2, hits give low values 0.983 | locus YPL256C, strain CLN2, hits give low values 1.06 | locus YPR119W, strain clb2, hits give low values 0.99 | locus YPR141C, strain kar3, hits give low values 0.984 | locus YPR163C, strain tif3, hits give low values 0.979 | locus YPR167C, strain met16, hits give low values 0.974 | strain wtn01, hits give low values 0.994
